# PubChem BioAssay (NCI)
# The panel holds about 79,000 compounds, 15% with a hit somewhere; the sample as a whole holds those more often. A number with no mark means an inactive call. Activity calls are given as the source filed them. No stated cut-off is given here; in the data, active means growth inhibition above about 70%; inactive means the rest.
# What was measured:
# [1] = NCI Yeast Anticancer Drug Screen. Data for the rad52 strain (AID 147);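 further: 0% = growth of vehicle-treated control cultures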; details: S. cerevisiae rad52 mutant growth inhibition, stronger effect = higher value
# In short: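 Compounds are applied to a genetically defined yeast strain lacking normal DNA damage repair, and inhibition of growth is expressed relative to cultures given vehicle only.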
# [2] = NCI Yeast Anticancer Drug Screen. Data for the wt1 strain (AID 149);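 further: 0% = growth of vehicle-treated wt1 cultures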; details: S. cerevisiae wt1 strain (SPY 50644) growth inhibition, stronger effect = higher value
# In short: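 Growth inhibition read against vehicle controls after compound exposure of the wt1 yeast strain.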
# [3] = NCI Yeast Anticancer Drug Screen. Data for the rad50EPP+ strain (AID 151);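 further: 0% = growth of vehicle-treated control cultures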; details: S. cerevisiae rad50 mutant strain, stronger effect = higher value
# In short: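 Compounds were applied to the rad50EPP+ yeast strain, which bears a defined DNA repair alteration, and growth inhibition was determined relative to vehicle-treated cultures.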
# [4] = NCI Yeast Anticancer Drug Screen. Data for the rad50 strain (AID 155);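 further: 0% = growth of vehicle-only cultures of the same strain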; details: S. cerevisiae rad50 strain growth inhibition, stronger effect = higher value
# In short: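 Readout: growth inhibition relative to vehicle-treated cultures. Compound exposure was carried out in a genetically defined yeast strain deficient in DNA damage repair.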
# [5] = NCI Yeast Anticancer Drug Screen. Data for the mec2-1 strain (AID 157); details: S. cerevisiae mec2-1 strain, stronger effect = higher value
# In short: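 Strain: mec2-1 (DNA repair/cell cycle alteration). Compound exposure, then growth measured; inhibition expressed relative to vehicle.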
# [6] = NCI Yeast Anticancer Drug Screen. Data for the rad14 strain (AID 159);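 further: 0% = growth of vehicle-treated control cultures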; details: S. cerevisiae rad14 strain growth inhibition, stronger effect = higher value
# In short: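 Growth inhibition vs vehicle controls; genetically altered yeast strain (DNA damage repair defect) treated with test compounds.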
# [7] = NCI Yeast Anticancer Drug Screen. Data for the sgs1 mgt1 strain (AID 161);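 further: 0% = growth of cultures given vehicle only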; details: S. cerevisiae sgs1 mgt1 strain, stronger effect = higher value
# In short: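 Read-out: growth inhibition vs vehicle controls. Cells: mutant yeast strain deficient in DNA damage repair.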
# [8] = NCI Yeast Anticancer Drug Screen. Data for the CLN2oe strain (AID 163);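 further: 0% = growth of vehicle-only control cultures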; details: S. cerevisiae CLN2oe strain, stronger effect = higher value
# In short: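 Growth of a genetically modified yeast strain is measured after compound exposure and compared with cultures given vehicle alone.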
# [9] = NCI Yeast Anticancer Drug Screen. Data for the cln2 rad14 strain (AID 165);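 further: 0% = growth equal to vehicle treated cultures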; details: S. cerevisiae cln2 rad14 strain, stronger effect = higher value
# In short: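 Compounds are applied to the cln2 rad14 yeast strain, and growth is then compared with that of vehicle-treated cultures to give inhibition.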
# [10] = NCI Yeast Anticancer Drug Screen. Data for the bub3 strain (AID 167); details: S. cerevisiae bub3 mutant strain, stronger effect = higher value
# In short: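 Readout: yeast growth inhibition, expressed relative to vehicle-only wells. The test organism is a mutant strain from a panel with lesions in DNA repair or checkpoint genes.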
# [11] = NCI Yeast Anticancer Drug Screen. Data for the wt2 strain (AID 169);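 further: 0% = growth of vehicle-treated yeast cultures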; details: S. cerevisiae wt2 strain growth inhibition, stronger effect = higher value
# In short: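 This strain belongs to a panel of yeast strains with defined genetic alterations in DNA damage repair or cell cycle control. Compounds are applied, and growth inhibition is measured against vehicle-treated cultures.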
# [12] = NCI Yeast Anticancer Drug Screen. Data for the mlh1 strain (AID 171);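 further: 0% = growth of vehicle-treated control cultures of the same strain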; details: S. cerevisiae mlh1 strain growth inhibition, stronger effect = higher value
# In short: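 Growth of the mutant yeast strain after compound exposure, expressed as inhibition relative to vehicle-only controls.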
# [13] = NCI Yeast Anticancer Drug Screen. Data for the sgs1 strain (AID 173);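 further: 0% = growth of vehicle-only control cultures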; details: S. cerevisiae sgs1 mutant, stronger effect = higher value
# In short: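 Growth of a yeast strain bearing a defined genetic alteration is measured after compound treatment. Inhibition is expressed relative to vehicle-only controls.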
# [14] = NCI Yeast Anticancer Drug Screen. Data for the mlh1 rad18 strain (AID 175); details: S. cerevisiae mlh1 rad18 strain growth inhibition, stronger effect = higher value
# In short: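 Read-out is yeast growth inhibition, calculated against vehicle-only controls. The compound was applied to a strain engineered with DNA damage repair alterations.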
# [15] = NCI Yeast Anticancer Drug Screen. Data for the rad18 strain (AID 177); details: S. cerevisiae rad18 mutant growth inhibition, stronger effect = higher value
# In short: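 Growth of the mutant yeast strain after compound exposure, normalised to vehicle-only cultures.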
# [16] = at 5.0 µM (retest, dose inferred, filed as 0.5)
# [17] = at 50.0 µM (retest, dose inferred, filed as 5.0)
smiles,measurement,setting,value
CC(=O)C1=C(C)O/C(=C/c2cccc(Cl)c2)C1=O,growth inhibition,[1]; at 1.2 µM,14%
same,growth inhibition,[1]; at 3.7 µM,36%
same,growth inhibition,[1]; at 11.0 µM,27%
same,growth inhibition,[1]; at 33.0 µM,36%
same,growth inhibition,[1]; at 100.0 µM,99% (active)
same,growth inhibition,[2]; at 1.2 µM,-7%
same,growth inhibition,[2]; at 3.7 µM,2%
same,growth inhibition,[2]; at 11.0 µM,2%
same,growth inhibition,[2]; at 33.0 µM,-2%
same,growth inhibition,[2]; at 100.0 µM,25%
same,growth inhibition,[3]; at 1.2 µM,16%
same,growth inhibition,[3]; at 3.7 µM,25%
same,growth inhibition,[3]; at 11.0 µM,22%
same,growth inhibition,[3]; at 33.0 µM,32%
same,growth inhibition,[3]; at 100.0 µM,88% (active)
same,growth inhibition,[4]; at 1.2 µM,-4%
same,growth inhibition,[4]; at 3.7 µM,19%
same,growth inhibition,[4]; [16],-1%
same,growth inhibition,[4]; at 11.0 µM,21%
same,growth inhibition,[4]; at 33.0 µM,18%
same,growth inhibition,[4]; [17],59%
same,growth inhibition,[4]; at 50.0 µM,52.7%
same,growth inhibition,[4]; at 100.0 µM,96% (active)
same,growth inhibition,[5]; at 1.2 µM,-9%
same,growth inhibition,[5]; at 3.7 µM,2%
same,growth inhibition,[5]; [16],2%
same,growth inhibition,[5]; at 11.0 µM,0%
same,growth inhibition,[5]; at 33.0 µM,7%
same,growth inhibition,[5]; [17],68%
same,growth inhibition,[5]; at 50.0 µM,71% (active)
same,growth inhibition,[5]; at 100.0 µM,96% (active)
same,growth inhibition,[6]; at 1.2 µM,7%
same,growth inhibition,[6]; at 3.7 µM,0%
same,growth inhibition,[6]; at 11.0 µM,6%
same,growth inhibition,[6]; at 33.0 µM,10%
same,growth inhibition,[6]; at 100.0 µM,28%
same,growth inhibition,[7]; [16],10%
same,growth inhibition,[7]; [17],60%
same,growth inhibition,[7]; at 50.0 µM,10.7%
same,growth inhibition,[8]; at 1.2 µM,5%
same,growth inhibition,[8]; at 3.7 µM,5%
same,growth inhibition,[8]; at 11.0 µM,15%
same,growth inhibition,[8]; at 33.0 µM,29%
same,growth inhibition,[8]; at 100.0 µM,98% (active)
same,growth inhibition,[9]; [16],6%
same,growth inhibition,[9]; [17],12%
same,growth inhibition,[9]; at 50.0 µM,-1.45%
same,growth inhibition,[10]; at 1.2 µM,0%
same,growth inhibition,[10]; at 3.7 µM,12%
same,growth inhibition,[10]; [16],5%
same,growth inhibition,[10]; at 11.0 µM,18%
same,growth inhibition,[10]; at 33.0 µM,26%
same,growth inhibition,[10]; [17],47%
same,growth inhibition,[10]; at 50.0 µM,-8%
same,growth inhibition,[10]; at 100.0 µM,91% (active)
same,growth inhibition,[11]; at 1.2 µM,-12%
same,growth inhibition,[11]; at 3.7 µM,6%
same,growth inhibition,[11]; at 11.0 µM,16%
same,growth inhibition,[11]; at 33.0 µM,71% (active)
same,growth inhibition,[11]; at 100.0 µM,91% (active)
same,growth inhibition,[12]; at 1.2 µM,-3%
same,growth inhibition,[12]; at 3.7 µM,-4%
same,growth inhibition,[12]; at 11.0 µM,4%
same,growth inhibition,[12]; at 33.0 µM,9%
same,growth inhibition,[12]; at 100.0 µM,75% (active)
same,growth inhibition,[13]; at 1.2 µM,2%
same,growth inhibition,[13]; at 3.7 µM,36%
same,growth inhibition,[13]; at 11.0 µM,29%
same,growth inhibition,[13]; at 33.0 µM,39%
same,growth inhibition,[13]; at 100.0 µM,95% (active)
same,growth inhibition,[14]; [16],9%
same,growth inhibition,[14]; [17],88% (active)
same,growth inhibition,[14]; at 50.0 µM,91.3% (active)
same,growth inhibition,[15]; at 1.2 µM,-7%
same,growth inhibition,[15]; at 3.7 µM,16%
same,growth inhibition,[15]; at 11.0 µM,13%
same,growth inhibition,[15]; at 33.0 µM,28%
same,growth inhibition,[15]; at 100.0 µM,99% (active)
Clc1nc(C(Cl)Cl)nc2sc3c(c12)CCCC3,growth inhibition,[1]; at 1.2 µM,10%
same,growth inhibition,[1]; at 3.7 µM,11%
same,growth inhibition,[1]; at 11.0 µM,14%
same,growth inhibition,[1]; at 33.0 µM,26%
same,growth inhibition,[1]; at 100.0 µM,54%
same,growth inhibition,[2]; at 1.2 µM,2%
same,growth inhibition,[2]; at 3.7 µM,4%
same,growth inhibition,[2]; at 11.0 µM,5%
same,growth inhibition,[2]; at 33.0 µM,21%
same,growth inhibition,[2]; at 100.0 µM,56%
same,growth inhibition,[3]; at 1.2 µM,1%
same,growth inhibition,[3]; at 3.7 µM,0%
same,growth inhibition,[3]; at 11.0 µM,1%
same,growth inhibition,[3]; at 33.0 µM,0%
same,growth inhibition,[3]; at 100.0 µM,-2%
same,growth inhibition,[4]; at 1.2 µM,6%
same,growth inhibition,[4]; at 3.7 µM,-1%
same,growth inhibition,[4]; [16],28%
same,growth inhibition,[4]; at 11.0 µM,1%
same,growth inhibition,[4]; at 33.0 µM,31%
same,growth inhibition,[4]; [17],88% (active)
same,growth inhibition,[4]; at 50.0 µM,98.2% (active)
same,growth inhibition,[4]; at 100.0 µM,53%
same,growth inhibition,[5]; at 1.2 µM,11%
same,growth inhibition,[5]; at 3.7 µM,9%
same,growth inhibition,[5]; [16],5%
same,growth inhibition,[5]; at 11.0 µM,15%
same,growth inhibition,[5]; at 33.0 µM,39%
same,growth inhibition,[5]; [17],80% (active)
same,growth inhibition,[5]; at 50.0 µM,89.3% (active)
same,growth inhibition,[5]; at 100.0 µM,66%
same,growth inhibition,[6]; at 1.2 µM,6%
same,growth inhibition,[6]; at 3.7 µM,2%
same,growth inhibition,[6]; at 11.0 µM,9%
same,growth inhibition,[6]; at 33.0 µM,33%
same,growth inhibition,[6]; at 100.0 µM,69%
same,growth inhibition,[7]; [16],5%
same,growth inhibition,[7]; [17],26%
same,growth inhibition,[7]; at 50.0 µM,97.7% (active)
same,growth inhibition,[8]; at 1.2 µM,7%
same,growth inhibition,[8]; at 3.7 µM,9%
same,growth inhibition,[8]; at 11.0 µM,12%
same,growth inhibition,[8]; at 33.0 µM,46%
same,growth inhibition,[8]; at 100.0 µM,63%
same,growth inhibition,[9]; [16],32%
same,growth inhibition,[9]; [17],81% (active)
same,growth inhibition,[9]; at 50.0 µM,78.2% (active)
same,growth inhibition,[10]; at 1.2 µM,5%
same,growth inhibition,[10]; at 3.7 µM,3%
same,growth inhibition,[10]; [16],0%
same,growth inhibition,[10]; at 11.0 µM,8%
same,growth inhibition,[10]; at 33.0 µM,27%
same,growth inhibition,[10]; [17],96% (active)
same,growth inhibition,[10]; at 50.0 µM,92.1% (active)
same,growth inhibition,[10]; at 100.0 µM,43%
same,growth inhibition,[11]; at 1.2 µM,3%
same,growth inhibition,[11]; at 3.7 µM,3%
same,growth inhibition,[11]; at 11.0 µM,6%
same,growth inhibition,[11]; at 33.0 µM,36%
same,growth inhibition,[11]; at 100.0 µM,73% (active)
